Molecules are shown by their SMILES. Inconclusive results are not listed. Values without a mark were called inactive. Calls of active or inactive are those of the source. The call rests on the fitted dose curve.

For 40 compounds, outcome and activation results are on record in PubChem BioAssay (Tox21).
On the % scale 0 is the no-effect control and ±100 the full control effect.

The test can be described thus: qHTS assay for small molecule agonists of the p53 signaling pathway (AID 651631). Further: nearly all actives have a fitted effect of over 15% in size. As to conditions: HCT-116 p53RE-bla reporter, beta-lactamase FRET ratio, 16 h; series mostly up to 73.3 µM. From the text: U.S. Tox21 Program National Center for Advancing Translational Sciences [NCATS] NIH Chemical Genomics Center [NCGC] U.S. Environmental Protection Agency [EPA] National Institutes of Environmental Health Sciences [NIEHS] National Toxicology Program [NTP] U.S. Food and Drug Administration [FDA] Tox21 Assay Overview: p53, a tumor suppressor protein, is activated following cellular insult, including DNA damage and other cellular stresses. The activation of p53 regulates cell fate by inducing DNA repair, cell cycle arrest, apoptosis, or cellular senescence. The activation of p53, therefore, is a good indicator of DNA damage and other cellular stresses. The CellSensor p53RE-bla HCT-116 cell line (Invitrogen) contains a stably integrated beta-lactamase reporter gene under control of the p53 response elements. The activation of the reporter gene under culture conditions can be detected by fluorescence intensity. This cell line was used to screen the Tox21 compound library in a 1536-well plate format and to identify agonists that activate the p53 signaling pathway.
Tox21 Assay Protocol Summary: The p53RE-bla cells were dispensed at 4,000 cells/5 ul/well in 1536-well black wall/clear bottom plates using a Multidrop dispenser. After the assay plates were incubated at a 37 C/5% CO2 incubator for 5 hours, 23 nL of compounds dissolved in DMSO, positive controls or DMSO only was transferred to the assay plate by a pin tool. The plates were incubated at 37 C for 16 hours. After 1 uL of LiveBLAzerTM B/G FRET substrate was added using a Flying Reagent Dispenser, the plates were incubated at room temperature for 2 hours, and fluorescence intensity was measured by an Envision plate reader.
Regarding `CC1(C)[C@H]2CC[C@](C)(C2)[C@H]1O`, the outcome was inactive. In the case of `O=C(O)[C@H](O)c1ccccc1`, the result was inactive.

`CC(=O)OC1CCCCC1C(C)(C)C` (stereo not given): the result was inactive. The same measure, in the same setting: as for `CCCCC1CCC(O)CC1` (stereo not given), the entry is “inactive”. Take `CNCCS(=O)(=O)O`: the outcome was inactive. For the compound `C=C(C)[C@@H]1CC=C(C)CC1`, the result was inactive. Regarding `CC1CCc2c(N3CCC(O)CC3)c(F)cc3c(=O)c(C(=O)O)cn1c23` (stereo not given), the result was inactive. For the compound `Nc1nnnn1-c1ccccc1`, the result was inactive. Still for that read-out and setting: then `CC1=C(O)C(=O)C(C)O1` (stereo not given), with “inactive”.

`OC[C@@H](O)C(O)[C@@H](O)CO` (stereo not given in full): the result was inactive. Take `CC1(C)Cc2cccc(N)c2O1`: the outcome was inactive. Same read-out and setting: then `C=CCCCCCCCCC(=O)OCCCC`, with “inactive”. Turning to `C=CCCCCCCCC`, the outcome was inactive. Take `CC(N)CCCC(C)(C)O` (stereo not given): the outcome was inactive. Still for that read-out and setting: then `COC(=O)CCCCC(=O)O`, with “inactive”; and `CC(O)COC(C)(C)C` (stereo not given), with “inactive”. Same read-out and setting: as for `CCC(=O)c1c(O)cc(O)cc1O`, the entry is “inactive”; as for `Cc1ccc(C(C)NC(=O)[C@@H](NC(=O)OC(C)C)C(C)C)cc1` (stereo not given in full), “inactive”; as for `COC(=O)c1cccc(Cl)c1`, “inactive”.

As for `CC(=O)C(C)O` (stereo not given), the result was inactive. Same read-out and setting: then `CC(C)Nc1ccccc1`, with “inactive”. On the same count and under the same terms, as for `O=C(O)c1cc2ccccc2nc1C(=O)O`, the entry is “inactive”. Same read-out and setting: as for `Cc1cc(-c2ccccc2)nnc1NCCN1CCOCC1`, the entry is “inactive”. On to `OC[C@H]1O[C@@H](O[C@@H]2[C@@H](CO)O[C@](O)(CO)[C@H]2O)[C@H](O)[C@@H](O)[C@H]1O`, for which the result was inactive. Take `C=CC(=O)OCC1CCCO1` (stereo not given): the result was inactive.

Regarding `C[Si]1(C)O[Si](C)(C)O[Si](C)(C)O[Si](C)(C)O[Si](C)(C)O1`, the outcome was inactive. On the same count and under the same terms, as for `NCCOCCN`, the entry is “inactive”; as for `CCCSSCCC`, “inactive”. In the case of `CC/C(C)=N\O[Si](C)(O/N=C(\C)CC)O/N=C(\C)CC`, the outcome was inactive. Same read-out and setting: as for `CCC(C)C(=O)OCCc1ccccc1` (stereo not given), the entry is “inactive”. For `c1ccc2cnccc2c1`, the result was inactive. Consider `O=C1c2ccccc2C(=O)c2cc(Cl)ccc21`, for which the activation was -4.52% [at 8.3 µM]. In the case of `O=Cc1cc2ccccc2o1`, the outcome was inactive. The same measure, in the same setting: as for `CN(C)CCCCl`, the entry is “inactive”; as for `CCCc1ccc(O)cc1`, “inactive”; as for `OCC1CCC(CO)CC1` (stereo not given), “inactive”. Same read-out and setting: then `O=[N+]([O-])c1c(Cl)cc(Cl)cc1Cl`, with “inactive”; and `CCn1cc(C(=O)O)c(=O)c2cnc(N3CCCC3)nc21`, with “inactive”.

In the case of `CCCCCC/C=C/C(=O)OC`, the outcome was inactive.

Regarding `CCC(=O)CC`, the outcome was inactive.
